Tgondii IFNg: inhibitors of Toxoplasma gondii growth with IFN-gamma; Toxoplasma gondii growth in IFN-gamma-treated host cells; active compounds read low; activity change, negative = inhibition, % (test concentration not listed); 3.8% of 69,000 active; AID 1259416; in the data active = activity change below about -70%, passing the limit was not always enough;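 note: host cells are HeLa cells infected with Toxoplasma gondii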
Starred values were filed as active, the others as inactive; i = inactive. The full list was thinned out, with hits kept by preference.

SMILES	Tgondii IFNg
O=C(c1cccc(Cl)c1)N1CCc2c([nH]c3ccccc23)C1c1cccnc1 (stereo not given)	-82*
Cc1cccc(C(C(=O)N2CCCN(C(=O)C3CC3)CC2)N(C)C)c1 (stereo not given)	-3
Cc1nnc(-c2cccc(-c3ccccc3CO)c2)s1	21
CCOc1ccc(Cc2nccc3cc(OCC)c(OCC)cc23)cc1OCC	-83*
C=CCN1C(=O)C2(NCCc3c2[nH]c2ccccc32)c2ccccc21 (stereo not given)	231
CC(=O)O[C@]1(C(C)=O)CC[C@H]2[C@@H]3C=CC4=CC(=O)CC[C@]4(C)[C@H]3CC[C@@]21C	14
CCOc1ccccc1C(=O)NCCc1sc(-c2ccc(Cl)cc2)nc1C	-106*
COc1ccc(-c2cc(-c3ccccc3)c(-c3ccccc3)o2)cc1	-16
O=C(Nc1csc(Cc2c(Cl)cccc2Cl)n1)NN1CCOCC1	-38
CC(=O)Nc1cccc(-c2ccccc2-c2nnc(C)s2)c1	-23
COc1ccc(Cl)cc1C(=O)NCCc1sc(-c2ccc(F)cc2)nc1C	-102*
Cc1noc(-c2cc(=O)n(CC(=O)Nc3cccc(C#N)c3)c3ccccc23)n1	44
COc1cccc(C#Cc2ccc3c(c2)O[C@H](CN(C)C(=O)CN2CCOCC2)[C@H](C)CN([C@H](C)CO)S3(=O)=O)c1	6
CCOCCCN(C)C1CCN(S(=O)(=O)c2ccc3[nH]c(=O)ccc3c2)CC1	178
COc1ccc(Cl)cc1C(=O)NCCc1ccc(C(=O)O)cc1	14
C#C[C@]1(O)CCC2C3CCC4=CC(=O)CC[C@@H]4C3CC[C@@]21CC (stereo not given in full)	-36
COCC1CN(C(=O)C2CCN(C(C)=O)CC2)CC12CCOCC2 (stereo not given)	-12
CCOC(=O)c1nn(C)c2c1CN(Cc1ccc(N(C)c3ccccc3)cc1)CC2	8
CCN1c2cc(C)ccc2-n2cccc2C12CCN(C(=O)Nc1cccc(F)c1)CC2	-85*
CN(C)C1CCN(C(=O)c2cnc(-c3noc4cc(-c5ccc(F)cc5)ccc34)s2)CC1	-82*
Cc1oc(-c2ccc(NC(=O)c3ccc4c(c3)OCO4)cc2)nc1Cn1cccn1	-91*
COc1ccc(C2c3c(n[nH]c3C)CC(C)(O)C2C(C)=O)cc1OC (stereo not given)	-11
CC(C)c1ccc2c(c1)C(N1CCN(CCO)CC1)Cc1ccc(F)cc1S2 (stereo not given)	-66
Cc1ccc(NC(=O)CC(=O)N2C[C@@H](C)O[C@@H](C)C2)cc1Cl	2
CCN1[C@@H]2CCN(C(=O)c3ccc[nH]3)CC[C@@H]2Oc2ccccc2S1(=O)=O	-5
SMILES	Tgondii IFNg
C[C@@H]1CN([C@@H](C)CO)C(=O)c2cc(NC(=O)Nc3ccc(C(F)(F)F)cc3)ccc2O[C@@H](C)CCCCO[C@@H]1CN(C)S(=O)(=O)c1ccc(Cl)cc1	213
Cc1ccc(C(=O)N2CCC3(CC2)CC(CC(=O)NCC(C)C)c2ccccc2O3)o1 (stereo not given)	-39
O=C(c1cnc(Nc2ccccc2)nc1)N1CCC2(CCCO2)CC1	-3
O=C(NCCc1csc(-c2ccc(Cl)cc2)n1)C12CC3CC(CC(C3)C1)C2	-35
CCc1cnc(C)nc1-c1cc(NCCO)nc2[nH]ccc12	-60
O=C(O)CSc1nc(Nc2ccccc2)nc(N2CCOCC2)n1	-31
Cc1cccc(-c2nnc(-c3nc(NCCCN4CCCC4=O)c4ccccc4n3)o2)c1	441
NS(=O)(=O)c1ccc(NC(=O)c2ccc(-c3cc(Cl)ccc3Cl)o2)cc1	-100*
CN1c2ccc(C3=CCCCC3)cc2[C@@H]2[C@@H](CCN2C(=O)C2CCOCC2)[C@H]1CO	-40
Cc1ccc(CN2CC[C@@H]3[C@H](CO[C@H]3CN3CCOCC3)C2)o1	141
Cc1cc(-c2c(-c3ccccc3)ncn2CCS(C)(=O)=O)n[nH]1	0
CSc1ccc(C2c3[nH]c4ccccc4c3CCN2C(=O)C2CC2)cc1 (stereo not given)	74
Cc1c(C)c(C)c(S(=O)(=O)Nc2cc(-c3ccccc3)nn2CCC#N)c(C)c1C	-88*
Cc1csc(CN2CCOc3c(O)cc(-c4ccc(C)s4)cc3C2)n1	-6
COc1cccc(-c2ccc3c(c2)[C@H]2[C@H](CCN2C(=O)c2ccccc2F)[C@@H](CO)N3C)c1	-62
Cc1nc(-c2ccccc2)[nH]c(=O)c1CC(=O)NC(C)Cc1ccccn1 (stereo not given)	-1
Cc1cccc(-c2nnc(-c3nc(NCc4ccccc4C)c4ccccc4n3)o2)c1	-91*
CC1=C(C(=O)NCc2ccc3c(c2)OCO3)C2(CCN(S(C)(=O)=O)CC2)OC1=O	20
COc1ccc(S(=O)(=O)Nc2ccc3c(c2)C(=O)N([C@H](C)CO)C[C@@H](C)[C@H](CN(C)Cc2ccc(C(F)(F)F)cc2)OCCCC[C@H](C)O3)cc1	-101*
COc1ccc(-c2nc(NCCc3ccc(OC)c(OC)c3)c3ccccc3n2)cc1	-86
Cc1ccccc1S(=O)(=O)N1CCC2(CC1)Nc1ccc(Cl)cc1-n1cccc12	-25
CS(=O)(=O)n1nc(-c2cccnc2)nc1NCc1ccc(Cl)cc1	3
CCOc1ccc(Nc2nc3ccccc3c(=O)s2)cc1	-3

Screening results: PubChem, Broad Institute
